Pf growth 48h – Primary qHTS for delayed death inhibitors of the malarial parasite plastid, 48 hour incubation; 310,000 compounds, 5.9% hits; Potency, µM (titrated, usually from 28.7 µM), actives largely listed as inhibitors; P. falciparum luciferase growth in erythrocytes, 48 h
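Read-out is firefly luciferase luminescence from an integrated reporter in P. falciparum, so falling signal marks reduced parasite growth. Infected erythrocytes were at 2% hematocrit and 0.1% parasitemia (final) in Albumax-supplemented RPMI 1640.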
CHX counter – Cycloheximide Counterscreen for Small Molecule Inhibitors of Shiga Toxin; cell reporter, cycloheximide protein synthesis inhibition counterscreen; max response, %; 300,000 compounds, 12% hits; AID 2314, 2010; in the data active = max response mostly above about 13%, no sharp cut-off; inactive = mostly below about 14%; note: read at 38.3 µM for the half of the compounds with a filed dose
Pf growth 96h – Primary qHTS for delayed death inhibitors of the malarial parasite plastid, 96 hour incubation | P. falciparum luciferase reporter growth, 96 h | Potency, µM (highest dose often 28.7 µM), actives largely listed as inhibitors | AID 504834, 2011 | 320,000 compounds, 6.9% hits
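Readout is luminescence from an integrated firefly luciferase in P. falciparum. Red cells, 2% hematocrit and 0.05% parasitemia final, were cultured with compound through two parasite generations (96 hours) at 37 C, 5% CO2.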
Shiga toxin inh – A qHTS for Small Molecule Inhibitors of Shiga Toxin; Vero cells, Shiga toxin protein synthesis inhibition reporter; 290,000 compounds, 9.2% hits; inhibition, % at 38.7 µM; in the data active = inhibition mostly above about 28%, no sharp cut-off; inactive = mostly below about 43%
HCMV inh – qHTS Assay for inhibitors of the human cytomegalovirus (HCMV). HFF cells, HCMV-luciferase reporter, 72 h; active compounds read low. activity change, negative = inhibition, % at 57.5 µM. 410,000 compounds, 4.5% hits; in the data active = activity change below about -60%; inconclusive = no clear call, values can overlap the other calls; inactive = above about -39%
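Luciferase read-out from HCMV-luciferase-infected HFFs (MOI 1 PFU/cell) 72 h post infection at 37C; compounds added after 16 h cell attachment; activity normalized between buffer-only basal and Salinomycin (10uM) inhibitor controls.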
Large screens that a line does not name were inactive. This is a sample that favours compounds with a hit; in the whole collection about 20% have one here. Unless noted, calls come from the whole dose curve; as a rule, active = well fitted inhibition curve with a large enough effect; inconclusive = small, poorly fitted or top-dose-only effect, or another doubt; inactive = no such curve, though single readings can be large or run the other way.

Cc1ccc2occ(CC(=O)N(Cc3ccccc3Cl)C3CCS(=O)(=O)C3)c2c1 (stereo not given)	none (no result: Pf growth 48h, CHX counter, Pf growth 96h, Shiga toxin inh)
CCOC(=O)c1ccc(NC(=O)c2cnn(-c3ccc(C)cc3C)c2C2CCN(C(=O)OC(C)(C)C)CC2)cc1	none (no result: Pf growth 48h, CHX counter, Pf growth 96h, Shiga toxin inh)
O=C(NCc1ccccc1)C1c2ccccc2OCC(=O)N1Cc1ccc2c(c1)OCO2 (stereo not given)	none (no result: Pf growth 48h, CHX counter, Pf growth 96h, Shiga toxin inh)
CCn1c(CNC(=O)COc2ccc(C(C)C)cc2)nnc1SCC(=O)Nc1ccc(F)cc1	Pf growth 96h 8.28µM (no result: Pf growth 48h)
CNc1ccc(-c2nc3ccccc3s2)cc1	none (no result: Pf growth 48h, Pf growth 96h, HCMV inh)
COc1ccccc1N1CCN(c2ncnc3c2c(-c2ccccc2)cn3-c2cccc(C)c2)CC1	none (no result: Pf growth 48h, CHX counter, Pf growth 96h, Shiga toxin inh)
COc1cccc(NC(=O)CSC2=Nc3ccccc3C3=NC(CCC(=O)NCCc4ccccc4)C(=O)N23)c1 (stereo not given)	HCMV inh -68 (no result: Pf growth 48h, CHX counter, Pf growth 96h, Shiga toxin inh)
Cc1cc(-c2ccc(C(=O)O)s2)cnc1N	CHX counter 43, Shiga toxin inh 76
C/C(=N\NC(=O)c1ccccc1Br)c1ccc(N2CCOCC2)cc1	none
Cc1ccc(CNC(=O)CCCCCn2c(=O)[nH]c3ccccc3c2=O)cc1	none (no result: Pf growth 48h, CHX counter, Pf growth 96h, Shiga toxin inh)
Cc1nccc2c1[nH]c1ccccc12	none
COc1ccc(-c2n[nH]c3c2CN(C(=O)c2ccc(OC)c(OC)c2)CC3)cc1	Pf growth 48h inconclusive, Pf growth 96h 12µM
Cc1ccc(-c2nc(C(=O)NCc3ccc(Cl)cc3)c3n2CCCCC3)cc1	none (no result: Pf growth 48h, CHX counter, Pf growth 96h, Shiga toxin inh)
Cc1cccc(NC(=O)c2cc(CN3CCOCC3)on2)c1C	none (no result: Pf growth 48h, CHX counter, Pf growth 96h, Shiga toxin inh)
CCN(CC)c1cc(C)c2cc(NC(=O)c3ccc(Br)o3)ccc2n1	Pf growth 48h 12µM, HCMV inh inconclusive
COc1ccc(NC(=S)NCc2ccco2)cc1	none
O=C(NCC(=O)c1ccccc1)OCc1ccc([N+](=O)[O-])cc1	CHX counter 30, Pf growth 96h 13µM (no result: Shiga toxin inh)
Cc1nn(-c2ccccc2)c(N)c1N=O	none
COc1ccc(C(=O)Nc2cc(C)nc3ccccc23)cc1OC	none (no result: Pf growth 48h)
C#Cc1cccc(NC(=O)c2ccc(Cl)cc2Cl)c1	CHX counter 20, Shiga toxin inh 70, HCMV inh inconclusive
Cc1nnc(NC(=O)CSc2ncnc3scc(-c4ccccc4)c23)s1	Pf growth 96h inconclusive
CCOC(=O)c1c(NC(=O)CSc2ncccn2)sc2c1CC(C)(C)NC2(C)C	Pf growth 48h 15µM, Pf growth 96h 9.3µM
O=C(NCCc1ccc(Cl)cc1)c1ccc2c(c1)N(Cc1ccc(Cl)cc1)C(=O)CS2	none (no result: Pf growth 48h, CHX counter, Pf growth 96h, Shiga toxin inh)
CC1Sc2ccc(S(=O)(=O)N3CCC(C(=O)Nc4ccc(Cl)cc4)CC3)cc2NC1=O (stereo not given)	Pf growth 48h inconclusive, Pf growth 96h 13µM, HCMV inh -71
COC(=O)[C@@]1(Cc2ccc(OC)cc2)[C@H]2c3cc(C(=O)N4CCCC4)n(Cc4ccc(OC)c(OC)c4)c3C[C@H]2CN1C(=O)c1ccccc1	Pf growth 48h inconclusive, Pf growth 96h 1.47µM
CS(=O)(=O)Nc1cccc(C(=O)CC2(O)C(=O)Nc3ccccc32)c1 (stereo not given)	HCMV inh -67.7
O=c1[nH]c2ccccc2nc1NCc1ccccc1	Pf growth 96h 4.7µM
COc1ccc2c(c1)CCc1cn[nH]c1-2	CHX counter 13 (no result: HCMV inh)
CCOC(=O)CCCNC(=O)COC(=O)c1cccc(F)c1	none
COc1nc(Nc2ccc([N+](=O)[O-])cc2)nc(NC(C)C)n1	Pf growth 48h inconclusive
CCOc1ccccc1NC(=S)N1CCN(c2nc(-c3cccc(OC)c3)cs2)CC1	Pf growth 48h inconclusive
CC(=O)Nc1ccc(NC(=O)c2ccccc2F)cc1	CHX counter 19.9, Shiga toxin inh 57.9
C=CCN1c2ccccc2[C@]23C[C@@H](C(=O)OC)N(C(=O)C4CCC4)C2=NC(C(=O)OC)=C(C(=O)OC)[C@H]13	none
CSc1nc2ccc(NC(=O)c3ccc(=O)n(C)n3)cc2s1	CHX counter 19, Shiga toxin inh 42
O=C(C1COc2ccccc2O1)N1CCN(Cc2ccccc2)CC1 (stereo not given)	Pf growth 96h 8.28µM (no result: Shiga toxin inh)
O=C(NCCN1CCOCC1)c1cc(Sc2ccccc2Cl)nc2ccccc12	Pf growth 96h inconclusive, HCMV inh -61
Cc1ccc(Cl)cc1N1CCN(C(c2ccc(C#N)cc2)c2nnnn2C2CCCC2)CC1 (stereo not given)	Pf growth 48h 2.3µM, HCMV inh inconclusive
CC(=O)c1ccc(N2CCN(C(=O)Nc3ccc(F)cc3F)CC2)cc1	Pf growth 48h inconclusive, Pf growth 96h inconclusive
COc1ccc(OCC(O)CN2CCCCC2)cc1 (stereo not given)	HCMV inh inconclusive (no result: Pf growth 48h)
Cc1ccc(S(=O)(=O)c2nc(S(=O)(=O)c3ccccc3)sc2N2CCN(C)CC2)cc1	Pf growth 48h inconclusive, Pf growth 96h inconclusive, HCMV inh -99.2
COc1ccccc1-c1ccc(=O)n(CC(=O)NCc2cccs2)n1	Shiga toxin inh 40
COc1ccc(C(=O)/C=C/C(=O)N(Cc2ccccc2OC)C(C(=O)NC2CCCCC2)c2ccncc2)c(O)c1 (stereo not given)	Pf growth 48h 12µM, HCMV inh inconclusive
CCN(C(=O)c1noc2c1COc1ccc(C)cc1-2)c1cccc(C)c1	none (no result: Pf growth 48h, CHX counter, Pf growth 96h, Shiga toxin inh)
NS(=O)(=O)c1ccc(CCNC(=O)CN2CCN(c3ccc(F)cc3)CC2)cc1	Pf growth 48h inconclusive, Pf growth 96h inconclusive, HCMV inh inconclusive
O=c1c2ccccc2cnn1CCOc1ccccc1	HCMV inh -87
CN(C(=O)CSc1nncn2c1cc1occc12)c1ccccc1	HCMV inh -98 (no result: Pf growth 48h, CHX counter, Pf growth 96h, Shiga toxin inh)
Cc1ccc2nc(N3CCN(c4ccccc4)CC3)c3nnnn3c2c1	none (no result: Pf growth 48h, CHX counter, Pf growth 96h, Shiga toxin inh)
O=c1[nH]cnc2scc(-c3ccc(-c4ccccc4)cc3)c12	CHX counter 29 (no result: Pf growth 48h)
COC(=O)C1C/C(=N\NS(=O)(=O)c2ccc(C)cc2)c2ccsc2C1 (stereo not given)	none
CC(=O)N1CCc2c(sc3c2c(=O)n(-c2ccc(C)cc2)c(=O)n3Cc2c(F)cccc2Cl)C1	none (no result: Pf growth 48h, CHX counter, Pf growth 96h, Shiga toxin inh)
O=C(Nc1cnn(Cc2ccc(F)cc2)c1)c1noc2c1CCCC2	CHX counter 44.9, Pf growth 96h inconclusive, Shiga toxin inh 152.5
CCCC(=O)NC(=S)Nc1ccc(C(C)=O)cc1	CHX counter 55, Shiga toxin inh 57
C(=N\n1cnnc1)/c1cn(-c2cccs2)nc1-c1ccccc1	CHX counter 37.1, Shiga toxin inh 65.8
CCN(CC)S(=O)(=O)c1ccc2c(c1)N(CC(=O)Nc1ccc(F)cc1F)C(=O)C1CCCN21 (stereo not given)	none (no result: Pf growth 48h, CHX counter, Pf growth 96h, Shiga toxin inh)
